The panel holds about 79,000 compounds, 15% with a hit somewhere; the sample as a whole holds those more often. Active and inactive are the calls of the source. Cut-off read from the data, not from the text of the source: active = growth inhibition above about 70%; inactive = the rest.
What was measured:
[1] = NCI Yeast Anticancer Drug Screen. Data for the mlh1 strain (AID 171);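 note: 0% = growth of vehicle-treated control cultures of the same strain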; conditions: S. cerevisiae mlh1 strain growth inhibition, active compounds read high
How it was run: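 Vehicle-normalised growth inhibition of a repair- or checkpoint-altered yeast strain following compound treatment.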

[2] = NCI Yeast Anticancer Drug Screen. Data for the sgs1 strain (AID 173);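 note: 0% = growth of vehicle-only control cultures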; conditions: S. cerevisiae sgs1 mutant, active compounds read high
How it was run: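 Screen format: yeast with repair or checkpoint alterations, compound exposure, growth read relative to vehicle.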

[3] = NCI Yeast Anticancer Drug Screen. Data for the mlh1 rad18 strain (AID 175); conditions: S. cerevisiae mlh1 rad18 strain growth inhibition, active compounds read high
How it was run: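 Vehicle-treated cultures served as the reference for growth inhibition in a yeast strain carrying DNA damage repair alterations exposed to each compound.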

[4] = NCI Yeast Anticancer Drug Screen. Data for the rad18 strain (AID 177); conditions: S. cerevisiae rad18 mutant growth inhibition, active compounds read high
How it was run: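 Test articles were incubated with altered yeast defective in DNA damage repair. Results are given as inhibition of growth versus vehicle.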

[5] = NCI Yeast Anticancer Drug Screen. Data for the rad52 strain (AID 147);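 note: 0% = growth of vehicle-treated control cultures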; conditions: S. cerevisiae rad52 mutant growth inhibition, active compounds read high
How it was run: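 Vehicle-treated cultures served as the reference for growth inhibition of compound-exposed yeast bearing a DNA repair mutation.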

[6] = NCI Yeast Anticancer Drug Screen. Data for the wt1 strain (AID 149);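 note: 0% = growth of vehicle-treated wt1 cultures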; conditions: S. cerevisiae wt1 strain (SPY 50644) growth inhibition, active compounds read high
How it was run: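 Measured: growth of wt1 yeast under compound versus vehicle treatment, reported as inhibition.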

[7] = NCI Yeast Anticancer Drug Screen. Data for the rad50EPP+ strain (AID 151);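 note: 0% = growth of vehicle-treated control cultures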; conditions: S. cerevisiae rad50 mutant strain, active compounds read high
How it was run: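 In this screen, rad50EPP+ yeast were exposed to compounds. Growth inhibition was scored against vehicle-treated controls.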

[8] = NCI Yeast Anticancer Drug Screen. Data for the mgt1 strain (AID 153); conditions: S. cerevisiae mgt1 mutant growth inhibition, active compounds read high
How it was run: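 mgt1 strain exposed; growth vs vehicle control recorded as inhibition.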

[9] = NCI Yeast Anticancer Drug Screen. Data for the mec2-1 strain (AID 157); conditions: S. cerevisiae mec2-1 strain, active compounds read high
How it was run: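 Vehicle-treated cultures served as reference for growth inhibition of compound-exposed mec2-1 yeast.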

[10] = NCI Yeast Anticancer Drug Screen. Data for the rad14 strain (AID 159);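 note: 0% = growth of vehicle-treated control cultures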; conditions: S. cerevisiae rad14 strain growth inhibition, active compounds read high
How it was run: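 Here, inhibition of yeast growth was measured after compound exposure, using a strain with a genetic defect in DNA damage repair and vehicle-treated cultures as the reference.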

[11] = NCI Yeast Anticancer Drug Screen. Data for the sgs1 mgt1 strain (AID 161);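 note: 0% = growth of cultures given vehicle only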; conditions: S. cerevisiae sgs1 mgt1 strain, active compounds read high
How it was run: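 Test agents were incubated with a DNA-repair-mutant yeast strain. Growth was then read and compared against vehicle-treated controls.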

[12] = NCI Yeast Anticancer Drug Screen. Data for the CLN2oe strain (AID 163);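 note: 0% = growth of vehicle-only control cultures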; conditions: S. cerevisiae CLN2oe strain, active compounds read high
How it was run: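 Inhibition relative to vehicle-treated yeast is reported. Cells: strain with genetic alteration in cell-cycle control, grown with compound.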

[13] = NCI Yeast Anticancer Drug Screen. Data for the bub3 strain (AID 167); conditions: S. cerevisiae bub3 mutant strain, active compounds read high
How it was run: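 Whole-cell yeast assay. The mutant strain was incubated with compounds, and growth inhibition was determined by comparison with vehicle-treated cells.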

[14] = NCI Yeast Anticancer Drug Screen. Data for the wt2 strain (AID 169);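 note: 0% = growth of vehicle-treated yeast cultures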; conditions: S. cerevisiae wt2 strain growth inhibition, active compounds read high
How it was run: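 Inhibition of yeast growth was determined after compound treatment, normalised to controls receiving only vehicle.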

[15] = NCI Yeast Anticancer Drug Screen. Data for the rad50 strain (AID 155);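 note: 0% = growth of vehicle-only cultures of the same strain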; conditions: S. cerevisiae rad50 strain growth inhibition, active compounds read high
How it was run: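 Growth of the mutant yeast was measured after compound exposure and referenced to vehicle-treated cultures.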

[16] = NCI Yeast Anticancer Drug Screen. Data for the cln2 rad14 strain (AID 165);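 note: 0% = growth equal to vehicle treated cultures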; conditions: S. cerevisiae cln2 rad14 strain, active compounds read high
How it was run: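 Each compound was tested on cln2 rad14 yeast. Inhibition of growth was calculated against vehicle-exposed controls.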

[17] = at 5.0 µM (retest, dose inferred, filed as 0.5)
[18] = at 50.0 µM (retest, dose inferred, filed as 5.0)

Measured: growth inhibition

CN(N=O)N1C(=O)SCC(c2ccccc2)(c2ccccc2)C1=O
inactive: [1]; at 33.0 µM 2% | [1]; at 100.0 µM -8% | [2]; at 1.2 µM -1% | [2]; at 3.7 µM 0% | [2]; at 11.0 µM 5% | [2]; at 33.0 µM 13% | [2]; at 100.0 µM 35% | [3]; [17] -7% | [4]; at 1.2 µM -1% | [4]; at 3.7 µM -3% | [4]; at 11.0 µM 8% | [4]; at 33.0 µM 28%
active: [3]; [18] 71% | [3]; at 50.0 µM 84.5% | [4]; at 100.0 µM 72%

COc1ccc(/C=C/C(=O)C(C)(C)Br)cc1
inactive: [5]; at 1.2 µM 45% | [6]; at 1.2 µM 4% | [6]; at 3.7 µM 12% | [6]; at 11.0 µM 15% | [6]; at 33.0 µM 19% | [6]; at 100.0 µM 33% | [8]; at 1.2 µM 0% | [8]; at 3.7 µM 9% | [8]; at 11.0 µM 18% | [8]; at 33.0 µM 27% | [9]; at 1.2 µM 24% | [9]; [17] 11% | [10]; at 1.2 µM 28% | [10]; at 3.7 µM 69% | [12]; at 1.2 µM 0% | [12]; at 3.7 µM 3% | [12]; at 11.0 µM 20% | [12]; at 33.0 µM 36% | [13]; at 1.2 µM -9% | [13]; at 3.7 µM -7% | [13]; [17] 26% | [13]; at 11.0 µM 4% | [13]; at 33.0 µM 25% | [14]; at 1.2 µM 2% | [14]; at 3.7 µM 10% | [14]; at 11.0 µM 26% | [14]; at 33.0 µM 37% | [1]; at 1.2 µM 5% | [1]; at 3.7 µM 19% | [1]; at 11.0 µM 33% | [1]; at 33.0 µM 54% | [2]; at 1.2 µM 69%
active: [5]; at 3.7 µM 89% | [5]; at 11.0 µM 95% | [5]; at 33.0 µM 97% | [5]; at 100.0 µM 98% | [7]; at 1.2 µM 79% | [7]; at 3.7 µM 93% | [7]; at 11.0 µM 96% | [7]; at 33.0 µM 97% | [7]; at 100.0 µM 98% | [8]; at 100.0 µM 71% | [9]; at 3.7 µM 71% | [9]; at 11.0 µM 96% | [9]; at 33.0 µM 97% | [9]; [18] 98% | [9]; at 50.0 µM 96.6% | [9]; at 100.0 µM 97% | [10]; at 11.0 µM 93% | [10]; at 33.0 µM 96% | [10]; at 100.0 µM 99% | [11]; [17] 86% | [11]; [18] 97% | [11]; at 50.0 µM 93.7% | [12]; at 100.0 µM 89% | [13]; [18] 99% | [13]; at 50.0 µM 73.3% | [13]; at 100.0 µM 82% | [14]; at 100.0 µM 89% | [1]; at 100.0 µM 94% | [2]; at 3.7 µM 87% | [2]; at 11.0 µM 91% | [2]; at 33.0 µM 92% | [2]; at 100.0 µM 95% | [3]; [17] 89% | [3]; [18] 99% | [3]; at 50.0 µM 94.4% | [4]; at 1.2 µM 96% | [4]; at 3.7 µM 97% | [4]; at 11.0 µM 97% | [4]; at 33.0 µM 97% | [4]; at 100.0 µM 98%

N/C(=N\OC(=O)NC(Cl)=C(Cl)Cl)c1cc(C(F)(F)F)cc(C(F)(F)F)c1
inactive: [5]; at 1.2 µM -14% | [5]; at 3.7 µM -11% | [5]; at 11.0 µM -2% | [5]; at 33.0 µM 64% | [6]; at 1.2 µM 16% | [6]; at 3.7 µM -13% | [6]; at 11.0 µM -19% | [6]; at 33.0 µM 40% | [7]; at 1.2 µM -30% | [7]; at 3.7 µM -48% | [7]; at 11.0 µM -43% | [7]; at 33.0 µM -35% | [7]; at 100.0 µM 17% | [8]; at 1.2 µM -23% | [8]; at 3.7 µM 7% | [8]; at 11.0 µM 6% | [15]; at 1.2 µM -10% | [15]; at 3.7 µM -20% | [15]; [17] 34% | [15]; at 11.0 µM 6% | [15]; at 33.0 µM 59% | [15]; [18] 54% | [9]; at 1.2 µM -33% | [9]; at 3.7 µM -61% | [9]; [17] 36% | [9]; at 11.0 µM -32% | [9]; at 33.0 µM 33% | [9]; [18] 58% | [11]; [17] -1% | [12]; at 1.2 µM 25% | [12]; at 3.7 µM 11% | [12]; at 11.0 µM 7% | [12]; at 33.0 µM 66% | [16]; [17] 45% | [13]; at 1.2 µM -23% | [13]; at 3.7 µM -9% | [13]; [17] 34% | [13]; at 11.0 µM -30% | [13]; at 33.0 µM 23% | [14]; at 1.2 µM -43% | [14]; at 3.7 µM -32% | [14]; at 11.0 µM -36% | [14]; at 33.0 µM 38% | [1]; at 1.2 µM -27% | [1]; at 3.7 µM -11% | [1]; at 11.0 µM -14% | [1]; at 33.0 µM 57% | [2]; at 1.2 µM -22% | [2]; at 3.7 µM -16% | [2]; at 11.0 µM -9% | [2]; at 33.0 µM 68% | [3]; [17] 42% | [3]; [18] 67% | [4]; at 1.2 µM -20% | [4]; at 3.7 µM -21% | [4]; at 11.0 µM -2%
active: [5]; at 100.0 µM 98% | [6]; at 100.0 µM 97% | [8]; at 33.0 µM 74% | [8]; at 100.0 µM 97% | [15]; at 50.0 µM 89% | [15]; at 100.0 µM 97% | [9]; at 50.0 µM 89.3% | [9]; at 100.0 µM 95% | [11]; [18] 95% | [11]; at 50.0 µM 89.4% | [12]; at 100.0 µM 98% | [16]; [18] 94% | [16]; at 50.0 µM 89% | [13]; [18] 91% | [13]; at 50.0 µM 89.9% | [13]; at 100.0 µM 96% | [14]; at 100.0 µM 96% | [1]; at 100.0 µM 97% | [2]; at 100.0 µM 97% | [3]; at 50.0 µM 88% | [4]; at 33.0 µM 72% | [4]; at 100.0 µM 97%

— PubChem BioAssay (NCI)
